DT40 TDP1 CPT: qHTS for Inhibitors of human tyrosyl-DNA phosphodiesterase 1 (TDP1): qHTS in cells in presence of CPT. chicken DT40 Tdp1-/-;hTDP1 cells + 20 nM CPT, ATP luminescence, 48 h. AID 686979, 2013. Potency, µM (highest dose often 46.2 µM), without a hit: at the highest dose activity change, negative = growth inhibition, actives largely listed as inhibitors. 12% of 420,000 active; also: potency is read from the fitted curve at half-maximal effect; nearly all actives have a fitted effect of over 55% in size
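Cell growth measured by CellTiter-Glo luminescence after a minimum 48 h, 37 C compound exposure with 20 nM CPT in Tdp1-knockout DT40 cells stably expressing hTDP1, seeded 400/well; qHTS titration format.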
HT1080NT lethal: qHTS for induction of synthetic lethality in tumor cells producing 2HG: qHTS for the HT-1080-NT fibrosarcoma cell line. HT-1080-NT fibrosarcoma viability, CellTiter-Glo ATP luminescence, 48 h. Potency, µM (series often up to 46.1 µM), without a hit: top-dose activity, negative = less viability, most hits filed as cytotoxic. 1.6% of 360,000 active;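 also: NT is the 2HG producing partner of a matched IDH1 knockdown line; potency is read from the fitted curve at half-maximal effect; 0% = DMSO-treated cells and -100% = media-only wells without cells; nearly all actives have a fitted effect of over 55% in size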
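Fibrosarcoma NT cells, 750 per well in 5% FBS RPMI, were exposed to compound for 48 hours. Viability: CellTiter-Glo luminescence.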
HT1080 IDH1KD tx: qHTS for induction of synthetic lethality in tumor cells producing 2HG: qHTS for the HT-1080-IDH1KD cell line; Potency, µM (top dose mostly 46.1 µM), for inactives: at the top dose activity, negative = toxicity, most hits filed as cytotoxic; HT-1080 IDH1 knockdown viability, ATP luminescence, 48 h; 2% of 360,000 active;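 also: potency is read from the fitted curve at half-maximal effect; 0% = DMSO wells and -100% = cell-free medium wells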
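IDH1KD HT-1080 cells, 750/well, RPMI + 5% FBS; compound pinned after 2 h settling; 48 h, 37 °C; CellTiter-Glo luminescence; % activity normalised to DMSO and no-cell wells; curves fitted, classed by r2 and efficacy.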
IL-1B inflam inh: qHTS for Inhibitors of Inflammasome Signaling: IL-1-beta AlphaLISA Primary Screen. 4.7% of 360,000 active. activity change, % at 57.5 µM. THP-1 LPS/ATP IL-1B secretion, AlphaLISA, 16 h; stronger effect = lower value; in the data active = activity change below about -50%; inconclusive = mostly about -30% to -49%
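Secreted IL-1B measured by AlphaLISA bead assay after 16 h compound exposure of THP-1 cells; compounds (final up to 57.5 uM) added 1 h before LPS (250 ng/mL) and ATP (1.25 mM) stimulation; lower signal means less secretion.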
TDP1 cell noCPT: qHTS for Inhibitors of human tyrosyl-DNA phosphodiesterase 1 (TDP1): qHTS in cells in absence of CPT; DT40 Tdp1-/- hTDP1 cells, no CPT, ATP luminescence, 48 h; Potency, µM (highest dose often 46.2 µM), for inactives: top-dose activity change, negative = growth inhibition, hits mostly inhibitors; 15% of 420,000 active; also: potency is read from the fitted curve at half-maximal effect; nearly all actives have a fitted effect of over 55% in size
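Readout: luminescence from CellTiter-Glo after 30 min in the dark at RT. Cells: DT40 Tdp1-/- with stable hTDP1, 400/well. Exposure: compounds alone, ≥48 hr, 37 °C.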
Numbers without * were called inactive; ? = inconclusive; / = no result shown; [ ] = another dose, or the depositor's remark. Only some compounds are listed: those with a hit (about 19% of all), similar ones and a draw of the others. Unless noted, calls follow the shape of the dose curve; as a rule, active = well fitted curve in the direction sought with a large enough effect; inconclusive = small, poorly fitted or top-dose-only effect, or another doubt; inactive = no such curve, though single readings can be large; an effect the other way counts as inactive or inconclusive. Unless noted, % is scaled to controls: 0 for no effect and ±100 for the full control effect.

SMILES | DT40 TDP1 CPT | HT1080NT lethal | HT1080 IDH1KD tx | IL-1B inflam inh | TDP1 cell noCPT
Cc1nc(-c2c(C(=O)NNC(=O)Nc3c(C)cccc3C)noc2C)cs1 | 2.1% | 14.0% | 1.1% | 6.5 | -0.8%
CCN(CC)C(=O)[C@H]1C[C@H](CC(=O)NCCCN(C)C)C(=O)N2CCc3c([nH]c4ccc(Cl)cc34)[C@]12C | 18.4µM* | -23.2% | -11.0% | -51.5* | ?
CCN1C(=O)N[C@@H](c2cccc(F)c2)C(C(C)=O)=C1C | -27.5% | 18.6% | 9.0% | 21.0 | -22.4%
CC(C)(C)c1ccc(OCC(=O)NNC(=S)NC(=O)c2ccco2)c(Br)c1 | 20.6µM* | -0.9% | 0.3% | 24.0 | 10.3µM*
COc1ccc2nc(NC(=O)CSc3ccccc3)sc2c1 | ? | 9.8% | -0.9% | -10.0 | ?
COc1ccc2cc(-c3[nH]ncc3CN3C[C@@H]4CCC[C@H]3C4)ccc2c1 | ? | -14.2% | -15.3% | -12.4 | ?
NS(=O)(=O)OCCCc1ccc(C(F)(F)F)cc1 | ? | 19.9% | -1.4% | 19.2 | ?
CCOC(=O)CSc1nc2ccccc2c(=O)n1CCc1ccc(OC)c(OC)c1 | 13µM* | / | / | / | 11.6µM*
COc1ccc(-n2c(O)c(/C=N/n3cnnc3)c3ccccc3c2=O)cc1 | -19.3% | 12.7% | 11.2% | -5.9 | -3.2%
O=C1c2ccccc2C(=O)N1CCC1(O)C(c2ccccc2)=Nc2ccccc21 (configuration not stated) | ? | 9.6% | 11.6% | 12.9 | ?
Cc1ccc(C2=NOC(=O)/C2=C\c2ccc(C)o2)cc1 | 13µM* | 13.2% | -0.7% | -2.5 | 23.1µM*
NC(=O)C1(N2CCCCC2)CCN(C(=O)Nc2ccc(C(F)(F)F)cc2)CC1 | -7.6% | / | / | / | ?
Cc1ccc(NC(=O)Cn2c(=O)oc3cc(S(=O)(=O)N4CCC(C)CC4)ccc32)cc1C | 14.6µM* | ? | ? | 19.5 | ?
CC(CCC(=O)NN)C1CCC2C3CCC4CC(O)CCC4(C)C3CCC12C (configuration not stated) | 1.3% | -0.7% | -11.0% | 0.0 | 25.9µM*
Cc1ccc(C(C(=O)NC2CCCCC2)N(Cc2ccco2)C(=O)Cn2cnc3ccccc32)cc1 (configuration not stated) | 18.4µM* | -21.5% | ? | -2.1 | ?
CC1=C(C(=O)N2CCN(c3cccc(Cl)c3)CC2)C2(CCCCC2)OC1=O | ? | / | / | / | 20.6µM*
CCC(=O)N1CCc2cc(S(=O)(=O)CCC(=O)N3CCN(c4cccc(C)c4C)CC3)ccc21 | -5.4% | / | / | / | -14.2%
CCNC(=O)C1(C)CCCN(Cc2ccc(-c3ccccc3)o2)C1 (configuration not stated) | 23.1µM* | 7.9% | -11.4% | -25.1 | 23.1µM*
O=C(CSc1nc2c([nH]c3ccccc32)c(=O)n1-c1ccccc1)Nc1ccc2c(c1)OCO2 | ? | / | / | / | 23.1µM*
CCOc1cc(/C=C/c2ccc3cccc([N+](=O)[O-])c3n2)ccc1O | ? | -25.2% | -24.7% | -29.6 | 18.4µM*
CCN1CCN(Cc2c(O)ccc3oc(C)c(C(=O)Nc4cccc(C(F)(F)F)c4)c23)CC1 | 14.6µM* | / | / | / | ?
Cc1ccc(NC(=O)COc2ccccc2C(=O)Nc2ccccc2)cc1Cl | 18.4% | -1.7% | -1.3% | -2.7 | 6.5%
O=C(Nc1cccc(Cl)c1)C1CCN(c2nc3ccccc3nc2C(F)(F)F)CC1 | ? | / | / | / | 20.6µM*
CCCn1c(N)c(N(CCOC)C(=O)/C=C/c2cccc(Cl)c2)c(=O)[nH]c1=O | 10.8% | 1.3% | 0.2% | -16.0 | 15.0%
O=C(Cc1ccc(Cl)c(Cl)c1)N1CCOCC1 | -10.9% | 17.0% | 5.7% | 2.1 | 17.1%
SMILES | DT40 TDP1 CPT | HT1080NT lethal | HT1080 IDH1KD tx | IL-1B inflam inh | TDP1 cell noCPT
Cc1cc(C)c(NC(=O)CCN2CCN(Cc3ccccc3)CC2)c(C)c1 | ? | -16.5% | -18.1% | -2.6 | 16.4µM*
COc1ccc(Cn2c(-c3ccc(Br)cc3)c[n+]3ccccc23)cc1 | 1.84µM* | ? | ? | -61.1* | 2.06µM*
O=C(CC(O)(c1ccccc1)C(F)(F)C(F)F)c1cccs1 (configuration not stated) | -8.7% | -3.5% | 5.3% | -11.6 | -9.9%
Cc1cc(C)c(S(=O)(=O)c2ccccc2C)c(OCC(C)(C)C)n1 | 10.3µM* | -24.4% | -22.0% | -23.6 | 9.2µM*
COc1cccc(CNC(=O)COC(=O)c2cc([N+](=O)[O-])ccc2N2CCCC2)c1 | 16.4µM* | -3.4% | -6.8% | ? | 23.1µM*
O=C(CSc1nc2c([nH]c3ccccc32)c(=O)n1-c1ccccc1)Nc1ccc(Cl)c(Cl)c1 | 8.2µM* | / | / | / | 10.3µM*
Cn1c2ccccc2c2cc([N+](=O)[O-])ccc21 | 10.2% | ? | -16.0% | -22.0 | -26.3%
CC1CCCCC12NC(=O)N(Cc1cc(=O)n3ccsc3n1)C2=O (configuration not stated) | 0.4% | 0.0% | 1.0% | 12.0 | -8.2%
Cc1ccc(C)c(N2CCN(C3C(=O)Nc4ccccc4-n4nnnc43)CC2)c1 (configuration not stated) | 20.6µM* | ? | 16.4µM* | 28.1 | 16.4µM*
O=C(CSc1nc2[nH]ncc2c(=O)n1-c1ccccc1)c1ccc2c(c1)OCCO2 | ? | -25.2% | -5.1% | -53.9* | ?
CN(C)CCN1CCN(C(c2cc3ccccc3o2)c2nnnn2C(C)(C)C)CC1 (configuration not stated) | -19.6% | 4.3% | 9.8% | 0.0 | -25.2%
COc1ccc(CN2C[C@H]3CCCN3c3cc(Br)ccc3S2(=O)=O)cc1 | 2.06µM* | ? | 2.59µM* | 89.7 | 0.92µM*
COc1cc(NC(=O)N2CCN(c3cc(-c4noc(C)n4)ccc3C)CC2)cc(OC)c1OC | -2.8% | / | / | / | -2.7%
COc1ccc(-n2c(=O)[nH]c3c(C(N)=O)nc(C4CCCCC4)nc32)cc1 | ? | -0.8% | -0.5% | 4.4 | ?
Cc1cccc(NC(=S)N2CCC(c3nc4ccccc4o3)CC2)c1 | ? | 10.9% | 7.8% | -6.1 | 29.1µM*
